From PubChem BioAssay
In the library only some 7.3% were active in any assay of this set; here they are far more common.
SMN2 splice up: qHTS Assay for Enhancers of SMN2 Splice Variant Expression | 210,000 tested, 2.8% active | AID 1458, 2008 | HEK293 SMN2-luciferase splicing reporter, luminescence, 30-36 h | Potency, µM (titrated, usually from 46.1 µM), most hits filed as activators; also: nearly all actives have a fitted effect of over 55% in size
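HEK293 cells carry an SMN2 […]–luciferase reporter in which exon 7 inclusion puts luciferase in frame. Cells were plated 10-12 h before compound addition, then incubated 30-36 h at 37C. ONE-Glo luminescence was read; sodium butyrate at 4.5 mM final served as control.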
NPC1 prom act: qHTS Assay for NPC1 Promoter Activators | Potency, µM (doses to about 9.22 µM), usual class: activators | Huh7 NPC1 promoter luciferase reporter, 24 h | 320,000 tested, 2.4% active; also: nearly all actives have a fitted effect of over 60% in size
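Readout is luciferase luminescence, reflecting NPC1 promoter activation in stably transfected Huh7 cells after 24 h compound exposure at 37 °C in reduced-serum medium with 10% FBS.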
FLuc counter: qHTS profiling assay for firefly luciferase inhibitor/activator using purifed enzyme and Km concentrations of substrates (counterscreen for miR-21 project). Luciferin 4-monooxygenase (Photinus pyralis), P08659. purified FLuc, Km substrates, luminescence inhibition. Potency, µM (top dose mostly 57.5 µM), actives largely listed as inhibitors. 360,000 tested, 6.9% active. AID 588342, 2011; also: nearly all actives have a fitted effect of over 55% in size
Target sequence (P08659 whole entry, looked up): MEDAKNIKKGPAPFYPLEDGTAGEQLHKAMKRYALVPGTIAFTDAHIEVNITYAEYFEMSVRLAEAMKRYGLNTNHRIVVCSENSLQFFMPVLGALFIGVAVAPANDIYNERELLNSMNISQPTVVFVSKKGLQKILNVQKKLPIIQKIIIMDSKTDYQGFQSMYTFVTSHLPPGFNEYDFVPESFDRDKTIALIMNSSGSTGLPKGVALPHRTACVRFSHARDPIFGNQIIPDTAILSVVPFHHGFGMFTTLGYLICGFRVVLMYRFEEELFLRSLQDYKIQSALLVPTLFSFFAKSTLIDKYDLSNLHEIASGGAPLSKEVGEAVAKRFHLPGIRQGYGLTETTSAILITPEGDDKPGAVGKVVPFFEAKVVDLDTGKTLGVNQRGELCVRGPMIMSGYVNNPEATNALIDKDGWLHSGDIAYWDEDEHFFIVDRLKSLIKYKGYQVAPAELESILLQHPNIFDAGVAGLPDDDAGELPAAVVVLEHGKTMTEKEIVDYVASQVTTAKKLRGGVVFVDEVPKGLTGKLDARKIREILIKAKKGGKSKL
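Purified P. pyralis luciferase (10nM final) with 10uM D-luciferin and 10uM ATP (Km levels) in 50mM Tris acetate pH 7.5, 10mM Mg acetate, 0.01% Tween-20, 0.05% BSA; qHTS 6-point titration, ~60 µM downward; luminescence read.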
Rab9 prom act: qHTS Assay for Rab9 Promoter Activators; Huh7 Rab9 promoter-luciferase reporter, luminescence, 24 h; Potency, µM (series often up to 9.22 µM), usual class: activators; 320,000 tested, 2.8% active; also: nearly all actives have a fitted effect of over 60% in size
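Measured in stably transfected Huh7 cells bearing a Rab9 promoter–luciferase construct: 24 h compound treatment at 37 °C, followed by luminescence detection.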
KinaseGlo FLuc: Counterscreen for Luciferase (Kinase-Glo TM) Inhibition; Luciferin 4-monooxygenase (Photuris pensylvanica), Q27757; Kinase-Glo luciferase, ATP luminescence, 8 min; Potency, µM (doses to about 38.3 µM), hits mostly inhibitors; 200,000 tested, 0.28% active; AID 1379, 2008; also: nearly all actives have a fitted effect of over 60% in size
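Light output from Kinase-Glo luciferase with luciferin and 10 uM ATP in 50 mM imidazole pH 7.2, KCl, MgCl2, Tween 20, BSA; compound pin-delivered, 8-min ambient incubation, then luminescence read.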
Each line names hits and unclear results; the compound was inactive in the other large screens. Calls follow the shape of the dose curve; as a rule, active = well fitted curve in the direction sought with a large enough effect; inconclusive = small, poorly fitted or top-dose-only effect, or another doubt; inactive = no such curve, though single readings can be large; an effect the other way counts as inactive or inconclusive.

Cc1ccn2cc(C(=O)Nc3nnc(C)s3)nc2c1	NPC1 prom act inconclusive, FLuc counter 15µM, Rab9 prom act 3.2µM (no result: SMN2 splice up, KinaseGlo FLuc)
Cc1oc2ncn(C)c(=O)c2c1C(=O)Nc1ccccn1	none (no result: NPC1 prom act, Rab9 prom act, KinaseGlo FLuc)
Cc1ccnc(NC(=O)C2CC(=O)N(Cc3ccccc3)C2)c1 (configuration not stated)	FLuc counter 6µM (no result: SMN2 splice up, KinaseGlo FLuc)
O=C(COC(=O)c1ccc(F)cc1F)c1ccc[nH]1	FLuc counter 19µM (no result: SMN2 splice up, KinaseGlo FLuc)
O=C(CCCOc1ccc(Cl)cc1)Nc1cccc(C(=O)O)c1	FLuc counter 17µM (no result: SMN2 splice up)
CC1(C)Cc2c(sc3nc(-c4ccccc4)oc(=O)c23)CO1	SMN2 splice up inconclusive, FLuc counter 1.2µM
Cc1ccc(N(CC(=O)N2CCN(c3ccc(Cl)cc3)CC2)S(=O)(=O)c2c(C)noc2C)cc1	none (no result: NPC1 prom act, Rab9 prom act, KinaseGlo FLuc)
Cc1cc(=O)oc2cc(NC(=O)c3cc(F)ccc3F)ccc12	NPC1 prom act inconclusive, Rab9 prom act 2.5µM (no result: SMN2 splice up, KinaseGlo FLuc)
c1ccc2c(c1)nnn2CN1CCOCC1	none (no result: NPC1 prom act, FLuc counter, Rab9 prom act)
CC(C)(C)C(=O)/C=C(N)/C=C/c1ccccc1	NPC1 prom act inconclusive, FLuc counter 12µM
COc1ccc(N=C2C(=O)Nc3ccc(C)c(Br)c32)cc1	FLuc counter 8.5µM (no result: SMN2 splice up, KinaseGlo FLuc)
Cc1nonc1C1CCCN1C(=O)c1cc(COc2ccc(F)cc2F)on1 (configuration not stated)	NPC1 prom act inconclusive, FLuc counter 9.53µM, Rab9 prom act 2.24µM (no result: SMN2 splice up)
O=C(COC(=O)CNC(=O)c1ccccc1)Nc1ccc2c(c1)OCO2	none
CCc1ccc(CNC(=O)c2ccc3c(c2)nc2n3CCOC2)cc1	none (no result: SMN2 splice up, NPC1 prom act, Rab9 prom act, KinaseGlo FLuc)
Fc1ccc(F)c(C2=NNC(=NCC3CCCO3)SC2)c1 (configuration not stated)	SMN2 splice up inconclusive, NPC1 prom act inconclusive, FLuc counter inconclusive, Rab9 prom act 2.24µM
CCc1cccc(NC(=O)c2sc3nc4n(c(=O)c3c2C)CCC4)c1	NPC1 prom act 2µM, FLuc counter 17µM, Rab9 prom act 2.8µM (no result: SMN2 splice up, KinaseGlo FLuc)
CCCCN(CCCNC(=O)c1c(C)oc2nc[nH]c(=O)c12)Cc1ccccc1	none (no result: NPC1 prom act, Rab9 prom act, KinaseGlo FLuc)
Cc1ccc(Cl)cc1N1CCN(C(=O)c2cc3c(-c4ccccc4F)nn(C)c3s2)CC1	none (no result: NPC1 prom act, Rab9 prom act, KinaseGlo FLuc)
COC(=O)c1ccc(NC(=O)c2ccc(NC(=O)c3ccco3)cc2)cc1	none (no result: SMN2 splice up, KinaseGlo FLuc)
COc1cccc(C(=O)Nc2cc(-c3cn4cccnc4n3)ccc2C)c1OC	none (no result: SMN2 splice up, NPC1 prom act, Rab9 prom act, KinaseGlo FLuc)
CCSc1nc(N)c2c3c(sc2n1)CCC3	FLuc counter inconclusive
COc1cc(CN(C(=O)c2ccccc2)c2ccccn2)cc(OC)c1OC	none (no result: SMN2 splice up, NPC1 prom act, Rab9 prom act, KinaseGlo FLuc)
Cn1c(O)c(N=Nc2ccccc2)c2ccccc21	FLuc counter 27µM (no result: SMN2 splice up, KinaseGlo FLuc)
CCCN1CCN(CCCNC(=O)Cn2c(-c3cccs3)cc3cc(Cl)ccc32)CC1	none (no result: SMN2 splice up, NPC1 prom act, Rab9 prom act, KinaseGlo FLuc)
COCCn1c(-c2ccccc2)nc2ccccc21	FLuc counter inconclusive
COc1ccc(-c2nc3nc(C)cc(=O)n3[nH]2)cc1	FLuc counter 17µM
COc1ccccc1-n1c(=O)c2c3c(sc2n(C)c1=O)CN(C(C)=O)CC3	none (no result: SMN2 splice up, NPC1 prom act, Rab9 prom act, KinaseGlo FLuc)
Cc1ccc2c(=O)cc(C(=O)Nc3ccc(S(=O)(=O)N4CCCCC4C)cc3)oc2c1C (configuration not stated)	none (no result: NPC1 prom act, Rab9 prom act, KinaseGlo FLuc)
CSc1ccccc1C(=O)Nc1cccc(C)c1	FLuc counter inconclusive
CC(=O)Nc1cccc(NC(=O)Nc2cccc3ccccc23)c1	none (no result: SMN2 splice up, KinaseGlo FLuc)
O=C(O)Cc1ccc(C(=O)c2ccccc2)s1	none
CCN(CC)c1ccc(NC(=S)NC(=O)c2ccco2)cc1	SMN2 splice up 7.9µM, NPC1 prom act inconclusive, FLuc counter 15µM, Rab9 prom act 1.6µM
COc1cccc(/C=N/Nc2cc(Cl)nc(C)n2)c1O	NPC1 prom act inconclusive, FLuc counter 3µM (no result: SMN2 splice up)
COc1ccc2oc(=O)c(-c3nc(C)cs3)cc2c1	SMN2 splice up 14µM, NPC1 prom act inconclusive, FLuc counter inconclusive, Rab9 prom act 2.8µM, KinaseGlo FLuc inconclusive
